Here are results for 13 compounds from PubChem BioAssay (EPA / NIEHS).

Each structure is given as a SMILES string. Several values for one entry are separate records, joined by “and”; a condition that tells them apart may be missing. Identical values can stand only once. Inconclusive results are not listed. Activity calls are given as the source filed them. The calls were made as follows: active = hit-call score of the fitted dose curve at least 0.9, where 1 is the maximum; inconclusive = response in the unintended direction; inactive = score below 0.9.

human Dopamine Transporter (DAT), SLC6A3 (gene 6531), sequence (Q01959 whole entry, looked up): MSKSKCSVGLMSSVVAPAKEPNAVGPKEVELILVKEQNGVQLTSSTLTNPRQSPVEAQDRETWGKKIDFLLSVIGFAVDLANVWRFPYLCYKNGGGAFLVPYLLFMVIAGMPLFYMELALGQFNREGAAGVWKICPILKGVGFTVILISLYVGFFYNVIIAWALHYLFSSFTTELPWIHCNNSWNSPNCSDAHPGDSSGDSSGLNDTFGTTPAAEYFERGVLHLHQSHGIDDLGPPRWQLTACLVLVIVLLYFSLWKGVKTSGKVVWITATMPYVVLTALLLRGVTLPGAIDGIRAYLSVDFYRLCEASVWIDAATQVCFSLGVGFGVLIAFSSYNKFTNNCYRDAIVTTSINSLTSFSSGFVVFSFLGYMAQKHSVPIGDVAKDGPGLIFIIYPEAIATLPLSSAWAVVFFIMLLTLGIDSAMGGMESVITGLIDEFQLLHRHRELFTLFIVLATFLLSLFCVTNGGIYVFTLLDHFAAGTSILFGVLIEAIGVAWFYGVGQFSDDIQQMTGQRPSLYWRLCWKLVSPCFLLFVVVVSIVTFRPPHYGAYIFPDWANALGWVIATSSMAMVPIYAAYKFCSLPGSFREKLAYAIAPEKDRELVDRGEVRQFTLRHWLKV

This test has as its target human Dopamine Transporter (DAT), SLC6A3 (gene 6531) (UniProt Q01959). Description: NVS_TR_hDAT: NovaScreen (NVS) Transporter Assay for human Dopamine Transporter (DAT) (AID 2283374).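 Also: activity means loss of bound radioligand signal relative to DMSO.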 As to the method: NVS_TR_hDAT is a biochemical, single-readout assay that uses extracted gene-proteins in a cell-free assay. Measurements were taken 1 hour after chemical dosing in a 96-well plate.NVS_TR_hDAT is one of one assay component(s) measured or calculated from the NVS_TR_hDAT assay. It is designed to make measurements of radioligand binding, a form of binding reporter, as detected with scintillation counting signals by Filter-based radiodetection technology.Data from the assay component NVS_TR_hDAT was analyzed into 1 assay endpoint. This assay endpoint, NVS_TR_hDAT, was analyzed in the positive analysis fitting direction relative to DMSO as the negative control and baseline of activity. Using a type of binding reporter, loss-of-signal activity can be used to understand changes in the binding as they relate to the gene SLC6A3. Furthermore, this assay endpoint can be referred to as a primary readout, because the performed assay has only produced 1 assay endpoint. To generalize the intended target to other relatable targets, this assay endpoint is annotated to the transporter intended target family, where the subfamily is neurotransmitter transporter.
Binding assays used specific radioligands (tritiated, iodinated) with non-radioactive competitive displacement ligands in agonist or antagonist protocols (as indicated) and various reference compounds and inhibitors to titrate specific binding to receptors and transporters. Most enzyme assays (CYPs, kinases, phosphatases, proteases, HDACs) used recombinant protein and specific substrates (fluorescence mostly, some colorimetric and radioactive) and inhibitors, followed by a biochemical separation of substrate and product. All assays for the biochemical HTS were initially run in duplicate at a single concentration (10 uM for CYP450 assays and 25 uM for all others). […] Each assay was run with positive and negative controls, and concurrent controls on every plate. The follow-up (secondary) screen tested active chemical-pairs in concentration series, as well as a few additional assays not tested in the primary screen, some selected negative inactives, and several cases re-run in the concentration series for confirmatory purposes.
In the case of `CC(C)(c1ccc(O)cc1)c1ccc(O)cc1`, the AC50 (in general, the midpoint of the concentration-response curve, whichever way the signal moves) is 8.34 µM (active) [middle of 4 runs].
With `CCOC(=O)NCCOc1ccc(Oc2ccccc2)cc1`, the concentration at half-maximal activity (AC50) is 3.08 µM (active).
With `c1ccc(Nc2ccccc2)cc1`, the AC50 is 4.96 µM (active).
Take `CCN(Cc1c(F)cccc1Cl)c1c([N+](=O)[O-])cc(C(F)(F)F)cc1[N+](=O)[O-]`: the result was inactive.
Turning to `CC(C)(C)[C@@H](O)[C@@H](Cc1ccc(Cl)cc1)n1cncn1`, the AC50 was 2.39 µM (active).
On to `CCOC(=O)C(C)Oc1ccc(Oc2cnc3cc(Cl)ccc3n2)cc1` (stereo not drawn), for which the outcome was inactive.
Regarding `CC(C)CCCCCCc1ccc(O)cc1`, the AC50 was 8.36 µM (active).
For the compound `N#CSCSc1nc2ccccc2s1`, the AC50 was 13.7 µM (active) and 3.9 µM (active).
`Cc1nn(C)c(Oc2ccccc2)c1C=NOCc1ccc(C(=O)OC(C)(C)C)cc1`: the result was inactive.
In the case of `CCCCOCCOCCOCc1cc2c(cc1CCC)OCO2`, the AC50 is 35.7 µM (active).
Still for that read-out and setting: the same measure for `C#CCOC(=O)[C@@H](C)Oc1ccc(Oc2ncc(Cl)cc2F)cc1`: 7.24 µM (active); for `Oc1ccc(C(c2ccc(O)cc2)C(Cl)(Cl)Cl)cc1`: 0.446 µM (active).
Regarding `CCCCCCC(C)OC(=O)COc1nc(F)c(Cl)c(N)c1Cl` (stereo not drawn), the compound was called inactive.
